{
  "source": "the supplement of paper PMC9492666",
  "note": "Structures can show the parent of a compound that is named as a salt.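 Note: breast cancer cell viability read out with the CCK-8 kit after co-treatment of each compound with the ferroptosis inducer RSL3.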",
  "data": [
    {"tested_on": "HCC1937", "assay": "relative cell viability, compound + RSL3, vs DMSO (fraction of DMSO control); higher = less growth inhibition", "details": "72 h", "values": [
      {"smiles": "Cc1c(C(=O)NN2CCCCC2)nn(-c2ccc(Cl)cc2Cl)c1-c1ccc(Cl)cc1", "note": "[Rimonabant] + COC(=O)c1ccc([C@H]2c3[nH]c4ccccc4c3C[C@H](C(=O)OC)N2C(=O)CCl)cc1 [RSL3]", "relative cell viability": 0.649},
      {"smiles": "C[C@@H](Nc1nc(N[C@H](C)C(F)(F)F)nc(-c2cccc(Cl)n2)n1)C(F)(F)F", "note": "[Vorasidenib] + COC(=O)c1ccc([C@H]2c3[nH]c4ccccc4c3C[C@H](C(=O)OC)N2C(=O)CCl)cc1 [RSL3]", "relative cell viability": 0.409},
      {"smiles": "Cc1cnc(C(=O)NCCc2ccc(S(=O)(=O)NC(=O)NC3CCCCC3)cc2)cn1", "note": "[Glipizide] + COC(=O)c1ccc([C@H]2c3[nH]c4ccccc4c3C[C@H](C(=O)OC)N2C(=O)CCl)cc1 [RSL3]", "relative cell viability": 0.597},
      {"smiles": "Cc1c(C)c2c(c(C)c1O)CCC(C)(COc1ccc(CC3SC(=O)NC3=O)cc1)O2", "note": "(stereo not given) [Troglitazone] + COC(=O)c1ccc([C@H]2c3[nH]c4ccccc4c3C[C@H](C(=O)OC)N2C(=O)CCl)cc1 [RSL3]", "relative cell viability": 0.431},
      {"smiles": "COc1cc(C(C)=O)ccc1O", "note": "[Acetovanillone] + COC(=O)c1ccc([C@H]2c3[nH]c4ccccc4c3C[C@H](C(=O)OC)N2C(=O)CCl)cc1 [RSL3]", "relative cell viability": 0.389},
      {"smiles": "CCCc1cc(-c2nc(-c3ccc(C)cc3)cs2)ccn1", "note": "[Fatostatin] + COC(=O)c1ccc([C@H]2c3[nH]c4ccccc4c3C[C@H](C(=O)OC)N2C(=O)CCl)cc1 [RSL3]", "relative cell viability": 0.269},
      {"smiles": "O=C(c1ccc(NS(=O)(=O)c2cccc3cccnc23)cc1)N1CCN(CC2CC2)CC1", "note": "[Mitapivat] + COC(=O)c1ccc([C@H]2c3[nH]c4ccccc4c3C[C@H](C(=O)OC)N2C(=O)CCl)cc1 [RSL3]", "relative cell viability": 0.558},
      {"smiles": "CCCc1c(OCCCOc2ccc(OCC(=O)O)cc2)ccc(C(C)=O)c1O", "note": "+ COC(=O)c1ccc([C@H]2c3[nH]c4ccccc4c3C[C@H](C(=O)OC)N2C(=O)CCl)cc1 [RSL3]", "relative cell viability": 0.556},
      {"smiles": "COc1ccc(C2(CNC(=O)c3ccc(NC(=O)c4ccco4)cc3)CCOCC2)cc1", "note": "+ COC(=O)c1ccc([C@H]2c3[nH]c4ccccc4c3C[C@H](C(=O)OC)N2C(=O)CCl)cc1 [RSL3]", "relative cell viability": 0.441},
      {"smiles": "COc1ccc(Nc2ccn(-c3ccccc3)n2)cc1", "note": "+ COC(=O)c1ccc([C@H]2c3[nH]c4ccccc4c3C[C@H](C(=O)OC)N2C(=O)CCl)cc1 [RSL3]", "relative cell viability": 0.425},
      {"smiles": "Cc1cc([N+](=O)[O-])ccc1NS(=O)(=O)c1cc(Cl)ccc1Cl", "note": "+ COC(=O)c1ccc([C@H]2c3[nH]c4ccccc4c3C[C@H](C(=O)OC)N2C(=O)CCl)cc1 [RSL3]", "relative cell viability": 0.264},
      {"smiles": "CC[C@H](C)C(=O)O[C@H]1C[C@H](O)C=C2C=C[C@H](C)[C@H](CC[C@@H](O)C[C@@H](O)CC(=O)O)[C@H]21", "note": "[Pravastatin sodium] + COC(=O)c1ccc([C@H]2c3[nH]c4ccccc4c3C[C@H](C(=O)OC)N2C(=O)CCl)cc1 [RSL3]", "relative cell viability": 0.77},
      {"smiles": "CC(C)OC(=O)C(C)(C)Oc1ccc(C(=O)c2ccc(Cl)cc2)cc1", "note": "[Fenofibrate] + COC(=O)c1ccc([C@H]2c3[nH]c4ccccc4c3C[C@H](C(=O)OC)N2C(=O)CCl)cc1 [RSL3]", "relative cell viability": 0.681},
      {"smiles": "C=C(C)[C@@H]1CC[C@]2(CO)CC[C@]3(C)[C@H](CC[C@@H]4[C@@]5(C)CC[C@H](O)C(C)(C)[C@@H]5CC[C@]43C)[C@@H]12", "note": "[Betulin] + COC(=O)c1ccc([C@H]2c3[nH]c4ccccc4c3C[C@H](C(=O)OC)N2C(=O)CCl)cc1 [RSL3]", "relative cell viability": 0.619},
      {"smiles": "O=C(O)C(O)Cc1ccc(O)c(O)c1", "note": "(stereo not given) [Sodium Danshensu] + COC(=O)c1ccc([C@H]2c3[nH]c4ccccc4c3C[C@H](C(=O)OC)N2C(=O)CCl)cc1 [RSL3]", "relative cell viability": 0.631},
      {"smiles": "O=C(O)CCCc1cc2cc(Cl)ccc2n1S(=O)(=O)c1ccc2ncsc2c1", "note": "[Lanifibranor] + COC(=O)c1ccc([C@H]2c3[nH]c4ccccc4c3C[C@H](C(=O)OC)N2C(=O)CCl)cc1 [RSL3]", "relative cell viability": 0.464},
      {"smiles": "Oc1ccc(/C=C/c2cc(O)cc(O)c2)cc1", "note": "[Resveratrol] + COC(=O)c1ccc([C@H]2c3[nH]c4ccccc4c3C[C@H](C(=O)OC)N2C(=O)CCl)cc1 [RSL3]", "relative cell viability": 0.63},
      {"smiles": "Cc1nc(-c2nc(-c3ccc(OC(F)(F)F)cc3)no2)nn1Cc1cccc(N2CCC(S(C)(=O)=O)CC2)c1", "note": "+ COC(=O)c1ccc([C@H]2c3[nH]c4ccccc4c3C[C@H](C(=O)OC)N2C(=O)CCl)cc1 [RSL3]", "relative cell viability": 0.417},
      {"smiles": "C[C@@H]1OCC2(CCN(c3cnc(Sc4ccnc(N)c4Cl)c(N)n3)CC2)[C@@H]1N", "note": "+ COC(=O)c1ccc([C@H]2c3[nH]c4ccccc4c3C[C@H](C(=O)OC)N2C(=O)CCl)cc1 [RSL3]", "relative cell viability": 0.378},
      {"smiles": "O=C1C(SCCO)=C(SCCO)C(=O)c2ccccc21", "note": "+ COC(=O)c1ccc([C@H]2c3[nH]c4ccccc4c3C[C@H](C(=O)OC)N2C(=O)CCl)cc1 [RSL3]", "relative cell viability": 0.388},
      {"smiles": "O=c1c(-c2ccc(O)cc2)coc2cc(O)ccc12", "note": "[Daidzein] + COC(=O)c1ccc([C@H]2c3[nH]c4ccccc4c3C[C@H](C(=O)OC)N2C(=O)CCl)cc1 [RSL3]", "relative cell viability": 0.865},
      {"smiles": "O=C(CN1CCN(C(=O)c2ccco2)CC1)Nc1cc(C(F)(F)F)ccc1Cl", "note": "+ COC(=O)c1ccc([C@H]2c3[nH]c4ccccc4c3C[C@H](C(=O)OC)N2C(=O)CCl)cc1 [RSL3]", "relative cell viability": 0.268},
      {"smiles": "Cc1c2c(=O)n(-c3ccccc3Cl)[nH]c2cc(=O)n1Cc1ccccn1", "note": "+ COC(=O)c1ccc([C@H]2c3[nH]c4ccccc4c3C[C@H](C(=O)OC)N2C(=O)CCl)cc1 [RSL3]", "relative cell viability": 0.452},
      {"smiles": "CC(C)(Oc1ccc(CCNC(=O)c2ccc(Cl)cc2)cc1)C(=O)O", "note": "[Bezafibrate] + COC(=O)c1ccc([C@H]2c3[nH]c4ccccc4c3C[C@H](C(=O)OC)N2C(=O)CCl)cc1 [RSL3]", "relative cell viability": 0.594},
      {"smiles": "Nc1ncnc2c1ncn2[C@@H]1O[C@H](COP(=O)(O)O)[C@@H](O)[C@H]1O", "note": "[Adenosine 5'-monophosphate] + COC(=O)c1ccc([C@H]2c3[nH]c4ccccc4c3C[C@H](C(=O)OC)N2C(=O)CCl)cc1 [RSL3]", "relative cell viability": 0.597},
      {"smiles": "CCCCC[C@H](O)CC(=O)CCc1ccc(O)c(OC)c1", "note": "[6-Gingerol] + COC(=O)c1ccc([C@H]2c3[nH]c4ccccc4c3C[C@H](C(=O)OC)N2C(=O)CCl)cc1 [RSL3]", "relative cell viability": 0.298},
      {"smiles": "O=c1ccc2cc(O)c(O)cc2o1", "note": "[Esculetin] + COC(=O)c1ccc([C@H]2c3[nH]c4ccccc4c3C[C@H](C(=O)OC)N2C(=O)CCl)cc1 [RSL3]", "relative cell viability": 0.301},
      {"smiles": "O=C(Nc1ccccc1)c1cc([N+](=O)[O-])ccc1Cl", "note": "+ COC(=O)c1ccc([C@H]2c3[nH]c4ccccc4c3C[C@H](C(=O)OC)N2C(=O)CCl)cc1 [RSL3]", "relative cell viability": 0.805},
      {"smiles": "C[C@H]1N=C(N(C)C)N=C(N)N1", "note": "[Imeglimin hydrochloride] + COC(=O)c1ccc([C@H]2c3[nH]c4ccccc4c3C[C@H](C(=O)OC)N2C(=O)CCl)cc1 [RSL3]", "relative cell viability": 0.504},
      {"smiles": "Cc1ccc(C)c(OCCCC(C)(C)C(=O)O)c1", "note": "[Gemfibrozil] + COC(=O)c1ccc([C@H]2c3[nH]c4ccccc4c3C[C@H](C(=O)OC)N2C(=O)CCl)cc1 [RSL3]", "relative cell viability": 0.631},
      {"smiles": "O=C(NCCS(=O)(=O)c1ccc(C(F)(F)F)cn1)c1ccc(Cl)cc1", "note": "+ COC(=O)c1ccc([C@H]2c3[nH]c4ccccc4c3C[C@H](C(=O)OC)N2C(=O)CCl)cc1 [RSL3]", "relative cell viability": 0.362},
      {"smiles": "CC[C@H](C)C(=O)O[C@H]1C[C@@H](C)C=C2C=C[C@H](C)[C@H](CC[C@@H]3C[C@@H](O)CC(=O)O3)[C@H]21", "note": "[Lovastatin] + COC(=O)c1ccc([C@H]2c3[nH]c4ccccc4c3C[C@H](C(=O)OC)N2C(=O)CCl)cc1 [RSL3]", "relative cell viability": 0.867},
      {"smiles": "O=C(OC(C(F)(F)F)C(F)(F)F)N1CCC(C(O)(c2ccc3c(c2)OCO3)c2ccc3c(c2)OCO3)CC1", "note": "+ COC(=O)c1ccc([C@H]2c3[nH]c4ccccc4c3C[C@H](C(=O)OC)N2C(=O)CCl)cc1 [RSL3]", "relative cell viability": 0.551},
      {"smiles": "O=c1cc(-c2ccc(O)c(-c3c(O)cc(O)c4c(=O)cc(-c5ccc(O)cc5)oc34)c2)oc2cc(O)cc(O)c12", "note": "[Amentoflavone] + COC(=O)c1ccc([C@H]2c3[nH]c4ccccc4c3C[C@H](C(=O)OC)N2C(=O)CCl)cc1 [RSL3]", "relative cell viability": 0.318},
      {"smiles": "CN1CCN(C(=O)C2C(C(=O)O)[C@H]3CC[C@@H]2O3)CC1", "note": "(stereo not given in full) + COC(=O)c1ccc([C@H]2c3[nH]c4ccccc4c3C[C@H](C(=O)OC)N2C(=O)CCl)cc1 [RSL3]", "relative cell viability": 0.313},
      {"smiles": "CC(C)[C@H](N=C(NS(=O)(=O)c1ccc(Cl)cc1)N1C[C@H](c2ccccc2)C(c2ccc(Cl)cc2)=N1)C(N)=O", "note": "+ COC(=O)c1ccc([C@H]2c3[nH]c4ccccc4c3C[C@H](C(=O)OC)N2C(=O)CCl)cc1 [RSL3]", "relative cell viability": 0.551},
      {"smiles": "O=C(O)c1cccnc1Nc1cccc(C(F)(F)F)c1", "note": "[Niflumic acid] + COC(=O)c1ccc([C@H]2c3[nH]c4ccccc4c3C[C@H](C(=O)OC)N2C(=O)CCl)cc1 [RSL3]", "relative cell viability": 0.734},
      {"smiles": "COc1ccc(-n2c(SCCCN3C(=O)c4cccc5cccc(c45)C3=O)nnc2-c2ccncc2)cc1", "note": "+ COC(=O)c1ccc([C@H]2c3[nH]c4ccccc4c3C[C@H](C(=O)OC)N2C(=O)CCl)cc1 [RSL3]", "relative cell viability": 0.324},
      {"smiles": "COc1ccc(-c2coc3cc(O)cc(O)c3c2=O)cc1", "note": "[Biochanin A] + COC(=O)c1ccc([C@H]2c3[nH]c4ccccc4c3C[C@H](C(=O)OC)N2C(=O)CCl)cc1 [RSL3]", "relative cell viability": 0.66},
      {"smiles": "N=C(N)NC(=N)NCCc1ccccc1", "note": "[Phenformin hydrochloride] + COC(=O)c1ccc([C@H]2c3[nH]c4ccccc4c3C[C@H](C(=O)OC)N2C(=O)CCl)cc1 [RSL3]", "relative cell viability": 0.653}
    ]}
  ]
}
